From PubChem BioAssay (NCATS)
Records with an inconclusive call do not appear. Calls of active or inactive are those of the source. Unless noted, the call rests on the fitted dose curve; in most records, active means well fitted curve in the direction sought with a large enough effect; inconclusive means small, poorly fitted or top-dose-only effect, or another doubt; inactive means no such curve, though single readings can be large; an effect the other way counts as inactive or inconclusive.

Key:
[1] = target: Voltage-gated inwardly rectifying potassium channel KCNH2 (Homo sapiens) (UniProt Q12809); experiment: qHTS Assay for Small Molecule Inhibitors of the Human hERG Channel Activity (AID 588834); settings: U2OS BacMam hERG, FluxOR thallium flux fluorescence; series mostly up to 46.1 µM;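 further: top concentration of the series differs between compounds; on the % scale 0 is the no-effect control and ±100 the full control effect; lower thallium flux fluorescence means stronger hERG block; nearly all actives have a fitted effect of over 50% in size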
Method in brief: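 hERG-BacMam U2OS, 2000 cells/well; 0.7X FluxOR loading 1 hr RT dark; cpd ~10 min 37 °C; stim buffer; FDSS fluorescence 2 min @ 1 s; AC50 Hill fit.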

[2] = target: Luciferin 4-monooxygenase (Photinus pyralis) (UniProt P08659); experiment: Biochemical firefly luciferase enzyme assay for NPC (AID 624030); further: nearly all actives have a fitted effect of over 70% in size; further: potency means the concentration at half of the fitted maximal effect; settings: purified P. pyralis luciferase, luminescence, 5 min; series mostly up to 58.6 µM
Method in brief: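 Counter-screen for direct inhibition of the luciferase enzyme by approved-drug library compounds, run at 10 nM enzyme in 50 mM Tris acetate (final). Luminescence was read within 5 min of enzyme-buffer addition and normalized to PTC124 versus DMSO (0%).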

[3] = S16 Schwann cell viability assay (CellTiter-Glo assay) (AID 624031); settings: S16 rat Schwann cells viability, 24 h; series mostly up to 57.5 µM; further: nearly all actives have a fitted effect of over 70% in size; further: potency means the concentration at half of the fitted maximal effect
Method in brief: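 CellTiter-Glo ATP luminescence counter-screen in untransfected S16 rat Schwann cells, 24h compound exposure at 37 degree Celsius after overnight seeding (500-750 cells/well); response scaled between cell-free wells and DMSO (0% activity), curves classed by r2 and magnitude.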

[4] = S16 Schwann cell PMP22 intronic element firefly luciferase assay (AID 624032); settings: S16 rat Schwann cells, PMP22 element FLuc, 24 h; series mostly up to 57.5 µM;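 further: plate controls were DMSO for no effect and PTC124 positive control mean for full effect; nearly all actives have a fitted effect of over 30% in size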
Method in brief: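 Rat S16 Schwann cells stably carrying a PMP22 intronic element-driven Fluc reporter were seeded overnight, then exposed to compounds for 24 h at 37 °C. Luminescence was normalized to PTC124 (positive control) and DMSO (0% activity).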

[5] = S16 Schwann cell PMP22 intronic element beta-lactamase assay (AID 624044; calls by dose curve;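 further: 0% = DMSO and -100% = potassium clavulanate positive control; nearly all actives have a fitted effect of over 15% in size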); settings: S16 rat Schwann cells, PMP22 element beta-lactamase FRET, 24 h; ratio activity, negative = inhibition: at 38.3 µM (top of the series) unless noted
Method in brief: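 Rat S16 Schwann cells with beta-Lac driven by a PMP22 intronic element, compound-treated 24 h at 37 °C. LiveBLAzer FRET B/G read: 460 nm normalized to potassium clavulanate vs DMSO; 535 nm FRET as viability; concentration-effect curves classified.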

Sequence of Luciferin 4-monooxygenase (Photinus pyralis) (P08659 whole entry, looked up): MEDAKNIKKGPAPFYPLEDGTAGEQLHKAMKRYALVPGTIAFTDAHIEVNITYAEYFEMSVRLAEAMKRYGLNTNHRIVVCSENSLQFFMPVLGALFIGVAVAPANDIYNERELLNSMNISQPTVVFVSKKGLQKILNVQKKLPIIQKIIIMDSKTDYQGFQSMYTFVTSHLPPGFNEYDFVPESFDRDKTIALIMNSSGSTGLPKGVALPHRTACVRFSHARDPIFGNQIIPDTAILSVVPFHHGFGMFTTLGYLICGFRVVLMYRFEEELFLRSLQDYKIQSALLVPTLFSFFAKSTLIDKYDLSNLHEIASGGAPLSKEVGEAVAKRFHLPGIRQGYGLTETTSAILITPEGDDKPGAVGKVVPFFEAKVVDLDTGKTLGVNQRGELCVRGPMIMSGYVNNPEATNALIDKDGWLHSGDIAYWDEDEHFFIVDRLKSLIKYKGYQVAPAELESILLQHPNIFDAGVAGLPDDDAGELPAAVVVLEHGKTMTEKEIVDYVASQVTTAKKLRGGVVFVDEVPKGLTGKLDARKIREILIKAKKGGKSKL
Sequence of Voltage-gated inwardly rectifying potassium channel KCNH2 (Homo sapiens) (Q12809 whole entry, looked up): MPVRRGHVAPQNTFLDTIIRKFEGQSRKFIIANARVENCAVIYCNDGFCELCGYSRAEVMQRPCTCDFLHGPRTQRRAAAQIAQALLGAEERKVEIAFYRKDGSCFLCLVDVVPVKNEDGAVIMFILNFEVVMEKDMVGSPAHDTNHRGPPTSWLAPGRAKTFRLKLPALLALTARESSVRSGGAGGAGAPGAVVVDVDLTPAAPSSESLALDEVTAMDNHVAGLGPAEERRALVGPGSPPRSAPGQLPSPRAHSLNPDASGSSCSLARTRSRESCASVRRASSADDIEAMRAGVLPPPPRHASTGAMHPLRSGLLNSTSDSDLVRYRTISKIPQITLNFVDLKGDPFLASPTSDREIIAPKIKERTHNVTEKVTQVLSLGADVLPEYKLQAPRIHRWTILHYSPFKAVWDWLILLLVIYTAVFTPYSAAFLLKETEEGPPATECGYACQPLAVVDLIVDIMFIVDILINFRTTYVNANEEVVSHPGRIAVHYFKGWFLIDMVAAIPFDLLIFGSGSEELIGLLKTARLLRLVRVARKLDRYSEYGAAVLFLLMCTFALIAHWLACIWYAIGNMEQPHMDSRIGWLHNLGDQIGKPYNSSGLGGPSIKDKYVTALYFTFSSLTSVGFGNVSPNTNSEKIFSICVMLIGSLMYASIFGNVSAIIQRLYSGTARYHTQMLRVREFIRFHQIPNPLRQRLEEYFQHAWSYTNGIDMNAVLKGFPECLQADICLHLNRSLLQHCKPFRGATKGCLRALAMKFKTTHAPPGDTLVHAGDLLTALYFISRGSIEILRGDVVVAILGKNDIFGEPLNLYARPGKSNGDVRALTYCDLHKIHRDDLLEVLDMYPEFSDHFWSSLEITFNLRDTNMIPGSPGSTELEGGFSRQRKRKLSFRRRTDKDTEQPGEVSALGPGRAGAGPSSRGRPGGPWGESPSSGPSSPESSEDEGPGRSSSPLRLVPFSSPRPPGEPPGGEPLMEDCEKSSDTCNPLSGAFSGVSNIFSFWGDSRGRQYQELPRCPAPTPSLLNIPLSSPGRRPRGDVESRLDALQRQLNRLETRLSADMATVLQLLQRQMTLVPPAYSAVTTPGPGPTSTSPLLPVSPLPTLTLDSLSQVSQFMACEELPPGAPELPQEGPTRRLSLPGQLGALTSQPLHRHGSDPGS

N=C(N)c1ccc(/C=C/c2ccc(C(=N)N)cc2O)cc1
inactive: Potency [1] | Potency [2] | Potency [3]

FCOC(C(F)(F)F)C(F)(F)F
inactive: Potency [1] | Potency [2] | Potency [3]

O=P(O)(O)CP(=O)(O)O
inactive: Potency [1] | Potency [2] | Potency [3] | Potency [4]

CC(=O)Oc1cc(C(F)(F)F)ccc1C(=O)O
inactive: Potency [1] | Potency [2] | Potency [3] | Potency [4]

CCCc1ccc(C(=O)O)cc1
inactive: Potency [1] | Potency [2] | Potency [3] | Potency [4]

CC1(C)S[C@@H]2[C@H](NC(=O)C3(N)CCCCC3)C(=O)N2[C@H]1C(=O)O
inactive: Potency [1] | Potency [2] | Potency [3]

OCC1(CO)COC(C(Cl)(Cl)Cl)OC1
inactive: Potency [1] | Potency [2] | Potency [3] | Potency [4]

CC1(O)CCC(C(C)(C)O)CC1 (stereo not drawn)
inactive: Potency [1] | Potency [2] | Potency [3]

CCCCCCCCCCCCCCCCCC[N+](C)(C)CCC[Si](OC)(OC)OC
inactive: Potency [1] | Potency [2] | Potency [3]

N[C@H](CC(=O)O)C(=O)O
inactive: Potency [1] | Potency [2] | Potency [3] | Potency [4]

CC(=O)[C@H]1CC[C@H]2[C@@H]3C=CC4=CC(=O)CC[C@@]4(C)[C@H]3CC[C@]12C
inactive: Potency [1] | Potency [2] | Potency [3]

Cc1cc(-c2ccc(N=Nc3c(S(=O)(=O)O)cc4cc(S(=O)(=O)O)cc(N)c4c3O)c(C)c2)ccc1N=Nc1c(S(=O)(=O)O)cc2cc(S(=O)(=O)O)cc(N)c2c1O
inactive: Potency [1]
active: Potency [2] 9.07 µM | Potency [3] 12.8 µM

CO/N=C(\C(=O)N[C@@H]1C(=O)N2C(C(=O)[O-])=C(C[n+]3cccc4c3CCC4)CS[C@H]12)c1csc(N)n1
inactive: Potency [1] | Potency [2] | Potency [3]

CN1c2c(nc(N)[nH]c2=O)NCC1CNc1ccc(C(=O)NC(CCC(=O)O)C(=O)O)cc1 (stereo not drawn)
inactive: Potency [1] | Potency [2] | Potency [3] | Potency [4]

CC(=O)Oc1cccc2c1C(=O)c1c(OC(C)=O)cc(C(=O)O)cc1C2=O
inactive: Potency [1] | Potency [2] | Potency [3] | Potency [4] | ratio activity, negative = inhibition [5] 0.316%

O=C(CCCN1CCN2CCCC2C1)c1ccc(F)cc1 (stereo not drawn)
inactive: Potency [1] | Potency [2] | Potency [3] | Potency [4] | ratio activity, negative = inhibition [5] -6.15%

CC(CC=O)CCCC(C)(C)O (stereo not drawn)
inactive: Potency [1] | Potency [2] | Potency [3] | Potency [4] | ratio activity, negative = inhibition [5] 3.36%

O=C(O)Cc1cc(I)c(Oc2ccc(O)c(I)c2)c(I)c1
inactive: Potency [1] | Potency [2] | Potency [3] | Potency [4] | ratio activity, negative = inhibition [5] 4.37% [at 17.1 µM]

COc1cc(S(C)=O)ccc1-c1nc2ncccc2[nH]1 (stereo not drawn)
inactive: Potency [1] | Potency [2] | Potency [3] | Potency [4] | ratio activity, negative = inhibition [5] -7.74%

CC(C)C1=CC2=CC[C@@H]3[C@](C)(CCC[C@@]3(C)C(=O)O)[C@H]2CC1
inactive: Potency [1] | Potency [2] | Potency [3] | Potency [4] | ratio activity, negative = inhibition [5] -5.72%

CC/C(=C(/CC)c1ccc(OP(=O)(O)O)cc1)c1ccc(OP(=O)(O)O)cc1
inactive: Potency [1] | Potency [2] | Potency [3] | Potency [4] | ratio activity, negative = inhibition [5] 2.34%

O=C1[O][Bi][O]c2ccccc21
inactive: Potency [1] | Potency [2] | Potency [3] | Potency [4] | ratio activity, negative = inhibition [5] 0.885%

CCCCC(CC)CCC(CC(C)C)OS(=O)(=O)O (stereo not drawn)
inactive: Potency [1] | Potency [2] | Potency [3] | Potency [4] | ratio activity, negative = inhibition [5] 0%
